Test [1] in a line: NCI Yeast Anticancer Drug Screen. Data for the rad50 strain (AID 155).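 Also: 0% = growth of vehicle-only cultures of the same strain.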 The settings on record: S. cerevisiae rad50 strain growth inhibition; at 50.0 µM; hits give high values. The procedure, abridged:
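Cells are treated with compound, grown, and their growth is then scored against vehicle-only cultures of the same repair-deficient yeast strain.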

A short description of test [2]: NCI Yeast Anticancer Drug Screen. Data for the mec2-1 strain (AID 157). The following applies: S. cerevisiae mec2-1 strain, at 50.0 µM, hits give high values. A digest of the protocol:
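Strain: mec2-1 (DNA repair/cell cycle alteration). Compound exposure, then growth measured; inhibition expressed relative to vehicle.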

Test [3] is described as follows: NCI Yeast Anticancer Drug Screen. Data for the sgs1 mgt1 strain (AID 161).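 Also: 0% = growth of cultures given vehicle only.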 The following applies: S. cerevisiae sgs1 mgt1 strain, at 50.0 µM, hits give high values. The procedure, abridged:
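Read-out: growth inhibition vs vehicle controls. Cells: mutant yeast strain deficient in DNA damage repair.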

Test [4] is described as follows: NCI Yeast Anticancer Drug Screen. Data for the cln2 rad14 strain (AID 165).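 Also: 0% = growth equal to vehicle treated cultures.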 The following applies: S. cerevisiae cln2 rad14 strain, at 50.0 µM, hits give high values. The procedure, abridged: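 Compounds are applied to the cln2 rad14 yeast strain, and growth is then compared with that of vehicle-treated cultures to give inhibition.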
Test [5] is described as follows: NCI Yeast Anticancer Drug Screen. Data for the bub3 strain (AID 167). The settings on record: S. cerevisiae bub3 mutant strain, at 50.0 µM, hits give high values. A digest of the protocol: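 Part of a panel of yeast mutants defective in DNA damage repair or cell cycle regulation. Each strain is grown with compound, and inhibition is calculated relative to solvent-treated cultures.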

A short description of test [6]: NCI Yeast Anticancer Drug Screen. Data for the mlh1 rad18 strain (AID 175). The following applies: S. cerevisiae mlh1 rad18 strain growth inhibition; at 50.0 µM; hits give high values. The procedure, abridged:
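Read-out is yeast growth inhibition, calculated against vehicle-only controls. The compound was applied to a strain engineered with DNA damage repair alterations.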

We go through 19 compounds from PubChem BioAssay (NCI).

Values joined by “and” are separate entries in the source; they are usually repeats but may differ in a detail not shown here. Identical values can stand only once. The panel holds about 79,000 compounds, 15% with a hit somewhere; the sample as a whole holds those more often. Unmarked numbers belong to inactive results. Active and inactive are the calls of the source. Rule as the data show it: active = growth inhibition above about 70%; inactive = the rest.

For the compound `O=CC=O`, the growth inhibition is 33.1% in test [1]; 17.6% in test [2]; 24.4% in test [3]; 21.6% in test [4]; 33.9% in test [5]; 28.4% in test [6].
With `O=C(O)CCCC1CCCCC1.[Ni]`, the growth inhibition was -6.95% in test [1]; 14.8% in test [2]; -2.1% in test [3]; 16% in test [4]; -10.8% in test [5]; -18.6% in test [6].
`CC1(C(=O)O)C2[Se]c3cc[se]c3C2C1(C)C(=O)O` (centres undefined): the growth inhibition in test [1] is -2.5%; in test [2], 9.8%; in test [3] it was -8.15%; in test [4], -20.8%; in test [5], 1%; in test [6], -4.7%.
With `CCCC1(c2ccccc2)C(=O)NCNC1=O`, the growth inhibition in test [1] is -21.8%; in test [2], -30.4%; in test [3], -24.3%; in test [4], -12.2%; in test [5], -25.4%; in test [6] it was -25.1%.
Turning to `CCCCN1CCC2(CC1)COCc1ccccc12`, the growth inhibition in test [1] is 57.2%; in test [2], 34.3%; in test [3] it was 42%; in test [4], 28.7%; in test [5], 54.9%; in test [6] it was 44.1%.
Consider `CCOc1ccc(OCC)c(C(O)C(C)NC(C)C)c1` (centres undefined), for which the growth inhibition in test [1] was -0.55%; in test [2], 9.1%; in test [3] it was 6%; in test [4] it was 0.1%; in test [5] it was -3.6%; in test [6], -10.2%.
Take `CC1CC2CCC1(CO)CN2` (centres undefined): the growth inhibition is -0.45% in test [1]; 2.3% in test [2]; 0.1% in test [3]; 4.65% in test [4]; 0.85% in test [5]; 3.9% in test [6].
For the compound `CNC(=S)P(c1ccccc1)c1ccccc1`, the growth inhibition in test [1] was 9.4%; in test [2], 15.2%; in test [3] it was 7.1%; in test [4], 22.4%; in test [5], 13.4%; in test [6], 10.4%.
Take `CCCCCCCNC(=O)CBr`: the growth inhibition in test [1] was 44%; in test [2] it was 26.2%; in test [3], 33.4%; in test [4], 4.75%; in test [5], 41.2%; in test [6], 46.5%.
`O=C([O-])CC(=O)[O-].[Cu+2].[OH3+].[OH3+]`: the growth inhibition in test [1] was 24.9%; in test [2], 11.2%; in test [3], 12.2%; in test [4] it was -19.6%; in test [5], -9.35%; in test [6], 6.1%.
With `[Mn+3].[O-][Cl+3]([O-])([O-])O.[O-]c1ccccc1C=NCCN1CC1.[O-]c1ccccc1C=NCCN1CC1`, the growth inhibition was 95.5% (active) in test [1]; 98.7% (active) in test [2]; 93.5% (active) in test [3]; 87.1% (active) in test [4]; 98.8% (active) in test [5]; 84.2% (active) in test [6].
Regarding `CN1CCOC(c2ccccc2)c2ccsc2CC1` (centres undefined), the growth inhibition in test [1] was 17.2%; in test [2], -5%; in test [3], 35.2%; in test [4], 0%; in test [5], 9.4%; in test [6] it was 16.8%.
As to `CC[C@H]1CN2CCc3c([nH]c4ccccc34)[C@@H]2C[C@@H]1/C(=C/OC)C(=O)OC` (tested in a mixture with another compound), the growth inhibition was -23.2% in test [1]; -25.6% in test [2]; -24.6% in test [3]; 3.6% in test [4]; -32.9% in test [5]; -13.9% in test [6].
As for `CCC(Br)C(=O)O` (centres undefined), the growth inhibition is 26.6% in test [1]; -4.3% in test [2]; -0.3% in test [3]; -22.5% in test [4]; 24.4% in test [5]; 24.8% in test [6].
As for `CC(C)[CH2][Sn]([CH2]C(C)C)([CH2]C(C)C)[C](C)(C)C`, the growth inhibition was 99.3% (active) in test [1]; 99.7% (active) in test [2]; 99.5% (active) in test [3]; 99.2% (active) in test [4]; 99.4% (active) in test [5]; 99.5% (active) in test [6].
Take `O=P1(N(CCCl)CCCl)Oc2c(Cl)cc(Cl)c(Cl)c2Cc2c(Cl)c(Cl)cc(Cl)c2O1`: the growth inhibition was -15.1% in test [1]; -31.7% in test [2]; 2.85% in test [3]; 0.25% in test [4]; -14.2% in test [5]; -10.7% in test [6].
With `c1ccc(CN2C3CCCC2CC(c2ccccc2)C3)cc1` (centres undefined), the growth inhibition was 79.8% (active) in test [1]; 63.9% in test [2]; 80.3% (active) in test [3]; 71.8% (active) in test [4]; 65.7% in test [5]; 85.5% (active) in test [6].
Turning to `COc1ccc(Cc2nccc3cc(OC)c(OC)cc23)cc1OC`, the growth inhibition is -4.15% and -16.3% in test [1]; -19.4% and -28% in test [2]; -6.9% and 11.4% in test [3]; -2.9% and -11.6% in test [4]; -11.7% and -7.9% in test [5]; -21.1% and -29.4% in test [6].
As for `CC12CCC3C(CC=C4CC(=O)CCC43CCO)C1CCC2Oc1ccccc1` (centres undefined), the growth inhibition was 5.3% in test [1]; -11.9% in test [2]; -2.45% in test [3]; 16.4% in test [4]; 23.7% in test [5]; 13.3% in test [6].
